Structures can show the parent of a compound that is named as a salt.
Tested on: Danio rerio larvae (5 dpf)
Test: 1-h baseline activity (% time moving, periods 1-6) minus DMSO control (percentage points); higher = more locomotor activity than DMSO larvae
Conditions: 10 µM; exposure time: 3 h pre-incubation + 3 h imaging
Method: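 Wild-type 5 dpf zebrafish larvae (n=48 per drug, 96-well plates, 28.5 °C) were exposed to Tocris FDA-approved library compounds at 10 µM (0.1% DMSO) for 3 h before and 3 h during imaging. Images were taken every 6 s during visual (moving coloured lines) and acoustic stimuli, and larvae were tracked with the DeepLabCut-based Z-LaP Tracker. Each behavioural measure is the treated-group mean minus the DMSO vehicle control mean (n=844), in percentage points. This mapping covers compounds with 4-character plate codes.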

**Q.** `Nc1cc(N2CCCCC2)nc(N)[n+]1[O-]` [Minoxidil] was tested. Which 1-h baseline activity did it give?
**A.** Its 1-h baseline activity is 1.13.

**Q.** Which 1-h baseline activity does the source give for `CCOC(=O)N1CCC(=C2c3ccc(Cl)cc3CCc3cccnc32)CC1` [Loratidine] here?
**A.** The 1-h baseline activity was -19.4.

**Q.** How did the 1-h baseline activity turn out when `CCCCCCCCc1ccc(CCC(N)(CO)CO)cc1` was run?
**A.** Its 1-h baseline activity is -21.1.

**Q.** Which 1-h baseline activity does the source give for `CCCc1nc(C(C)(C)O)c(C(=O)O)n1Cc1ccc(-c2ccccc2-c2nnn[nH]2)cc1` [Olmesartan] here?
**A.** Its 1-h baseline activity is 10.4.

**Q.** For `CN1CC(=O)N2[C@H](c3ccc4c(c3)OCO4)c3[nH]c4ccccc4c3C[C@@H]2C1=O` [Tadalafil], which 1-h baseline activity is on record?
**A.** The 1-h baseline activity was 10.9.

**Q.** For `Cn1nnc2c(C(N)=O)ncn2c1=O` [Temozolomide], which 1-h baseline activity is on record?
**A.** The 1-h baseline activity was 5.97.

**Q.** With `CC(C)C(=O)Nc1ccc([N+](=O)[O-])c(C(F)(F)F)c1` [Flutamide] as the compound, how does the 1-h baseline activity read?
**A.** Its 1-h baseline activity is -9.78.

**Q.** `CC(C)c1nc(N(C)S(C)(=O)=O)nc(-c2ccc(F)cc2)c1/C=C/[C@@H](O)C[C@@H](O)CC(=O)O` [Rosuvastatin calcium] was tested. Which 1-h baseline activity did it give?
**A.** The 1-h baseline activity was 2.58.

**Q.** With `CCCCCOC(=O)Nc1nc(=O)n([C@@H]2O[C@H](C)[C@@H](O)[C@H]2O)cc1F` [Capecitabine] as the compound, how does the 1-h baseline activity read?
**A.** Its 1-h baseline activity is 6.82.

**Q.** Which 1-h baseline activity does the source give for `CO[C@H]1/C=C/O[C@@]2(C)Oc3c(C)c(O)c4c(O)c(c5c(nc6cc(C)ccn65)c4c3C2=O)NC(=O)/C(C)=C\C=C\[C@H](C)[C@H](O)[C@@H](C)[C@@H](O)[C@@H](C)[C@H](OC(C)=O)[C@@H]1C` [Rifaximin] here?
**A.** The 1-h baseline activity was -1.58.

**Q.** `Cc1ccccc1C(=O)Nc1ccc(C(=O)N2CCCC(O)c3cc(Cl)ccc32)c(C)c1` (stereo not given) [Tolvaptan] was tested. Which 1-h baseline activity did it give?
**A.** The 1-h baseline activity was 0.214.

**Q.** `CCCc1nc2c(C)cc(-c3nc4ccccc4n3C)cc2n1Cc1ccc(-c2ccccc2C(=O)O)cc1` [Telmisartan] was tested. Which 1-h baseline activity did it give?
**A.** The 1-h baseline activity was -7.8.

**Q.** Which 1-h baseline activity does the source give for `COc1cc2nc(N3CCN(C(=O)c4ccco4)CC3)nc(N)c2cc1OC` [Prazosin hydrochloride] here?
**A.** The 1-h baseline activity was -4.14.

**Q.** How did the 1-h baseline activity turn out when `CCOc1cc(CC(=O)N[C@@H](CC(C)C)c2ccccc2N2CCCCC2)ccc1C(=O)O` [Repaglinide] was run?
**A.** Its 1-h baseline activity is 4.99.

**Q.** Which 1-h baseline activity does the source give for `COc1ccc(-c2ccc3cc(C(=O)O)ccc3c2)cc1C12CC3CC(CC(C3)C1)C2` [Adapalene] here?
**A.** The 1-h baseline activity was -1.21.

**Q.** How did the 1-h baseline activity turn out when `N[C@@H]1[C@H]2CN(c3nc4c(cc3F)c(=O)c(C(=O)O)cn4-c3ccc(F)cc3F)C[C@@H]12` [Trovafloxacin mesylate] was run?
**A.** Its 1-h baseline activity is 4.29.

**Q.** For `CC(C)(C(=O)c1cccnc1)c1cccnc1` [Metyrapone], which 1-h baseline activity is on record?
**A.** Its 1-h baseline activity is -9.17.

**Q.** `CC[C@H](C)C(=O)O[C@H]1C[C@@H](C)C=C2C=C[C@H](C)[C@H](CC[C@@H]3C[C@@H](O)CC(=O)O3)[C@H]21` [Lovastatin] was tested. Which 1-h baseline activity did it give?
**A.** Its 1-h baseline activity is -3.77.

**Q.** `CN1CCC[C@@H]1Cc1c[nH]c2ccc(CCS(=O)(=O)c3ccccc3)cc12` [Eletriptan hydrobromide] was tested. Which 1-h baseline activity did it give?
**A.** Its 1-h baseline activity is 2.42.

**Q.** For `CC(C)(C)NC(=O)[C@@H]1C[C@@H]2CCCC[C@@H]2CN1C[C@@H](O)[C@H](Cc1ccccc1)NC(=O)[C@H](CC(N)=O)NC(=O)c1ccc2ccccc2n1` [Saquinavir mesylate], which 1-h baseline activity is on record?
**A.** Its 1-h baseline activity is -10.4.

**Q.** `CC(=O)S[C@@H]1CC2=CC(=O)CC[C@]2(C)[C@H]2CC[C@@]3(C)[C@@H](CC[C@@]34CCC(=O)O4)[C@H]12` [Spironolactone] was tested. Which 1-h baseline activity did it give?
**A.** Its 1-h baseline activity is -0.875.

**Q.** With `CCCCC(=O)N(Cc1ccc(-c2ccccc2-c2nnn[nH]2)cc1)[C@H](C(=O)O)C(C)C` [Valsartan] as the compound, how does the 1-h baseline activity read?
**A.** The 1-h baseline activity was 3.3.

**Q.** How did the 1-h baseline activity turn out when `Cc1nnc(C(C)C)n1C1C[C@H]2CC[C@@H](C1)N2CC[C@H](NC(=O)C1CCC(F)(F)CC1)c1ccccc1` (stereo in doubt) [Maraviroc] was run?
**A.** The 1-h baseline activity was -3.33.

**Q.** How did the 1-h baseline activity turn out when `COc1ccc(C[C@@H](C)NC[C@H](O)c2ccc(O)c(NC=O)c2)cc1` [Arformoterol tartrate] was run?
**A.** Its 1-h baseline activity is 41.7.

**Q.** With `OCCN(CCO)c1nc(N2CCCCC2)c2nc(N(CCO)CCO)nc(N3CCCCC3)c2n1` [Dipyridamole] as the compound, how does the 1-h baseline activity read?
**A.** The 1-h baseline activity was -3.7.

**Q.** Which 1-h baseline activity does the source give for `COc1ccc(Cl)cc1C(=O)NCCc1ccc(S(=O)(=O)NC(=O)NC2CCCCC2)cc1` [Glibenclamide] here?
**A.** The 1-h baseline activity was -0.0251.

**Q.** `CN(CCOc1ccc(CC2SC(=O)NC2=O)cc1)c1ccccn1` (stereo not given) [Rosiglitazone] was tested. Which 1-h baseline activity did it give?
**A.** The 1-h baseline activity was -1.36.

**Q.** How did the 1-h baseline activity turn out when `O=C(c1ccc(OCCN2CCCCC2)cc1)c1c(-c2ccc(O)cc2)sc2cc(O)ccc12` [Raloxifene hydrochloride] was run?
**A.** The 1-h baseline activity was -7.31.

**Q.** With `Nc1cccc2c1CN(C1CCC(=O)NC1=O)C2=O` (stereo not given) [Lenalidomide] as the compound, how does the 1-h baseline activity read?
**A.** Its 1-h baseline activity is -7.06.

**Q.** `CN1CC[C@@H](NC(=O)Nc2ccc(C#N)cc2)C[C@@H]1c1nc2ccccc2[nH]1` was tested. Which 1-h baseline activity did it give?
**A.** Its 1-h baseline activity is -10.

**Q.** How did the 1-h baseline activity turn out when `CNC(=O)c1ccccc1Sc1ccc2c(/C=C/c3ccccn3)n[nH]c2c1` [Axitinib] was run?
**A.** The 1-h baseline activity was -3.55.

**Q.** How did the 1-h baseline activity turn out when `O=C(O)CCCc1ccccc1` [Sodium 4-Phenylbutyrate] was run?
**A.** The 1-h baseline activity was 0.969.

**Q.** Which 1-h baseline activity does the source give for `CC1=Nc2ccc(Cl)cc2S(=O)(=O)N1` [Diazoxide] here?
**A.** The 1-h baseline activity was 7.2.

**Q.** `CC/C(=C(\c1ccccc1)c1ccc(OCCN(C)C)cc1)c1ccccc1` [Tamoxifen citrate] was tested. Which 1-h baseline activity did it give?
**A.** Its 1-h baseline activity is 26.3.

**Q.** With `CC(C)c1ccc2oc3nc(N)c(C(=O)O)cc3c(=O)c2c1` [Amlexanox] as the compound, how does the 1-h baseline activity read?
**A.** Its 1-h baseline activity is 5.8.

**Q.** How did the 1-h baseline activity turn out when `C[C@]12CC[C@@H]3c4ccc(O)cc4C[C@@H](CCCCCCCCC[S+]([O-])CCCC(F)(F)C(F)(F)F)[C@H]3[C@@H]1CC[C@@H]2O` (stereo not given in full) was run?
**A.** The 1-h baseline activity was 8.32.

**Q.** `CC(C)n1c(/C=C/C(O)CC(O)CC(=O)O)c(-c2ccc(F)cc2)c2ccccc21` (stereo not given) [Fluvastatin sodium] was tested. Which 1-h baseline activity did it give?
**A.** Its 1-h baseline activity is -0.765.

**Q.** With `CC(=O)NC[C@H]1CN(c2ccc(N3CCOCC3)c(F)c2)C(=O)O1` [Linezolid] as the compound, how does the 1-h baseline activity read?
**A.** The 1-h baseline activity was 3.05.

**Q.** For `CC(C)c1nc(CN(C)C(=O)N[C@H](C(=O)N[C@@H](Cc2ccccc2)C[C@H](O)[C@H](Cc2ccccc2)NC(=O)OCc2cncs2)C(C)C)cs1` [Ritonavir], which 1-h baseline activity is on record?
**A.** Its 1-h baseline activity is -4.53.

**Q.** For `Cc1cn([C@H]2C=C[C@@H](CO)O2)c(=O)[nH]c1=O` [Stavudine], which 1-h baseline activity is on record?
**A.** The 1-h baseline activity was -7.04.
